# Test results taken from PubChem BioAssay (NCI).
# Compounds without any hit were thinned out: in the full panel of roughly 83,000, 20% have a hit.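 Treatment: one concentration, 48 hours, 96-well format. Scoring: percent growth, with anything below 10 considered active.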 Unmarked numbers belong to inactive results. Activity calls are given as the source filed them.
# Tests used:
# Experiment in all cases: NCI-60 one-dose screen, 48 h (100 = growth as untreated, 0 = no growth, -100 = all killed)
# Settings in all cases: 10 µM unless noted
# SK-MEL-2 melanoma = system: SK-MEL-2 melanoma
# EKVX NSCLC = system: EKVX NSCLC
# SN12C renal = system: SN12C renal
# UO-31 renal = system: UO-31 renal
# TK-10 renal = system: TK-10 renal
# ACHN renal = system: ACHN renal
# CAKI-1 renal = system: CAKI-1 renal
# A498 renal = system: A498 renal
# CCRF-CEM leukemia = system: CCRF-CEM leukemia
# MOLT-4 leukemia = system: MOLT-4 leukemia
# SR leukemia = system: SR leukemia
# RPMI-8226 leukemia = system: RPMI-8226 leukemia
# OVCAR-8 ovarian = system: OVCAR-8 ovarian
# OVCAR-5 ovarian = system: OVCAR-5 ovarian
# OVCAR-4 ovarian = system: OVCAR-4 ovarian
# OVCAR-3 ovarian = system: OVCAR-3 ovarian
# HS 578T breast = system: HS 578T breast
# NCI/ADR-RES ovarian = system: NCI/ADR-RES ovarian
# IGROV1 ovarian = system: IGROV1 ovarian
# SK-OV-3 ovarian = system: SK-OV-3 ovarian
SMILES,growth (SK-MEL-2 melanoma),growth (EKVX NSCLC),growth (SN12C renal),growth (UO-31 renal),growth (TK-10 renal),growth (ACHN renal),growth (CAKI-1 renal),growth (A498 renal),growth (CCRF-CEM leukemia),growth (MOLT-4 leukemia),growth (SR leukemia),growth (RPMI-8226 leukemia),growth (OVCAR-8 ovarian),growth (OVCAR-5 ovarian),growth (OVCAR-4 ovarian),growth (OVCAR-3 ovarian),growth (HS 578T breast) [%],growth (NCI/ADR-RES ovarian),growth (IGROV1 ovarian),growth (SK-OV-3 ovarian) [%]
CCCS(=O)(=O)Nc1cccc(Nc2ncnc3cc(NC(=O)CCl)ccc23)c1Cl,-32.1% (active),-14.9% (active),-76% (active),-95% (active),-36.4% (active),-94.4% (active),-74.6% (active),9.01% (active),3.74% (active),4.33% (active),2.37% (active),-32.1% (active),0.271% (active),-65% (active),-38.3% (active),-85.3% (active),10.5,49.9%,,
O=C1/C(=C/c2ccc(-c3ccc(Cl)cc3)o2)SC(=S)N1CCc1ccc(O)cc1,58.5%,80.5%,63%,28.5%,51.1%,65.3%,20.4%,58.9%,13.5%,15.3%,24.5%,55.5%,16.4%,75.2%,,24.1%,36.6,77.3%,31.8%,
COc1cc(/C=N/NC(=O)c2ccc3nc(-c4ccc(Cl)cc4)[nH]c3c2)cc(OC)c1OC,83.6%,95.8%,68.5%,88.3%,77.4%,67.4%,76%,-1.95% (active),36.6%,41.6%,45.7%,19.9%,60.5%,172%,,61.6%,48.3,106%,68.4%,87.8
COC12C=C/C(=C(/C(=O)OCc3ccccn3)C(=O)CCCCCCCCC3(OC)C=C/C(=C(/C(=O)OCc4ccccn4)C(=O)CCCCCCCC1)O3)O2,10.8%,-9.9% (active),-22.2% (active),-45.7% (active),4.32% (active),-14.9% (active),-4.53% (active),-86.3% (active),0.645% (active),0.868% (active),-9.81% (active),,16.8%,34.9%,28.8%,-36.3% (active),49.7,7.96% (active),-39.1% (active),46.3
